Most compounds without a hit are left out; they make up all but 6.3% or so of the library.
TGFb SMAD3 inh = qHTS for Inhibitors of TGF-b. HepG2 CAGA-GFP TGF-b/SMAD3 reporter, GFP fluorescence, 18 h; TGF-beta stimulated, 500 pg/mL final. Potency, µM (doses to about 46.1 µM), hits mostly inhibitors. hit rate 1.2% among 410,000. AID 588855, 2011; note: nearly all actives have a fitted effect of over 65% in size
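Per well, imaged GFP fluorescence of HEPG2 CAGA-GFP cells gives the signal; cells get compound, then TGF-beta (500 pg/mL final), 18 h at 37 degrees C; %Activity versus -TGF-beta and +DMSO controls.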
ATXN2 expr inh = Primary qHTS for Inhibitors of ATXN expression. HEK-293 ATXN2-luciferase reporter, luminescence, 24 h. hit rate 0.72% among 360,000. Potency, µM (doses to about 57 µM), actives largely listed as inhibitors; note: nearly all actives have a fitted effect of over 55% in size
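ATXN2-luciferase reporter cells (luciferase flanked by upstream and downstream ATXN2 gene portions) were treated 24 h at 37 °C with compounds at up to 57 uM. SteadyGlo luminescence gave expression; GF-AFC fluorescence gave viability.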
RORgamma inh = qHTS for inhibitors of ROR gamma transcriptional activity; Potency, µM (titrated, usually from 53.6 µM), most hits filed as inhibitors; hit rate 5.4% among 310,000; Nuclear receptor ROR-gamma (Mus musculus), P51450; Drosophila S2 Gal4-RORgamma UAS-luciferase reporter, 20 h; AID 2551, 2010; note: nearly all actives have a fitted effect of over 60% in size
Target sequence (P51450 whole entry, looked up, the tested form may be a part): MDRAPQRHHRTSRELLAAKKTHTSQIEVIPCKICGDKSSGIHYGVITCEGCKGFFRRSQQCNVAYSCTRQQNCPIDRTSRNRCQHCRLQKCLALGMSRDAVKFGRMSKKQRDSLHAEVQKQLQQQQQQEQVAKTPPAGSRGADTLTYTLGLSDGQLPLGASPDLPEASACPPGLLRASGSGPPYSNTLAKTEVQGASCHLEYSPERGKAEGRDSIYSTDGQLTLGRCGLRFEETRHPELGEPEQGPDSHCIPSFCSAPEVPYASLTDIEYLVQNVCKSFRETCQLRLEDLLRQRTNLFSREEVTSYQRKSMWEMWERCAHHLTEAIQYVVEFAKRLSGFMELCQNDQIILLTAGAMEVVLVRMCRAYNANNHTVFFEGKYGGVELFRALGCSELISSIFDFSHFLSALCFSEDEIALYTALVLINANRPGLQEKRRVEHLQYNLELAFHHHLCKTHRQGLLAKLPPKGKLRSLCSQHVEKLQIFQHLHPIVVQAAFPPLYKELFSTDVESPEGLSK
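Luminescence from a UAS-regulated Photinus luciferase reporter in stably transfected Drosophila Schneider cells is measured; decreased signal marks ROR gamma inhibition. Fusion expression is induced by 700 uM copper sulfate for 20 hr.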
HepG2 viability = qHTS for Inhibitors of TGF-b: Cytotox Counterscreen. Potency, µM (series often up to 46.1 µM), most hits filed as cytotoxic. HepG2 CAGA-GFP viability, ATP luminescence, 18 h. hit rate 0.76% among 410,000
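CellTiter-Glo luminescence gave cytotoxicity after 18 hours at 37 degrees C. The cells were HepG2 CAGA-GFP in 1% FBS DMEM, stimulated with 500 pg/mL TGF-beta after compound addition. %Activity was normalised to no-cell wells (complete cell-killing) and DMSO (no toxicity), and curves were fitted and classified.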
ATXN viability = Viability Counterscreen for Primary qHTS for Inhibitors of ATXN expression. S2 cells (HEK-293 line with an ATXN2-luciferase reporter) viability, CellTiter-Fluor protease fluorescence, 24 h. Potency, µM (top dose mostly 56.7 µM), actives largely listed as cytotoxic. hit rate 0.49% among 400,000. AID 651635, 2014; note: nearly all actives have a fitted effect of over 40% in size
Gal4-VP16 FLuc = VP16 counterscreen qHTS for inhibitors of ROR gamma transcriptional activity | Drosophila S2 Gal4-VP16 UAS-luciferase, luminescence, 20 h | Potency, µM (highest dose often 53.6 µM), most hits filed as inhibitors | hit rate 3.5% among 310,000 | AID 2546, 2010;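 note: Gal4-VP16 expression switched on by copper sulfate through the metallothionein promoter; nearly all actives have a fitted effect of over 50% in size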
Numbers stand for hits; i = inactive; ? = inconclusive; nt = no result given; [ ] = dose if it differs, or a comment. Calls come from the whole dose curve; as a rule, active = well fitted curve in the direction sought with a large enough effect; inconclusive = small, poorly fitted or top-dose-only effect, or another doubt; inactive = no such curve, though single readings can be large; an effect the other way counts as inactive or inconclusive.

SMILES	TGFb SMAD3 inh	ATXN2 expr inh	RORgamma inh	HepG2 viability	ATXN viability	Gal4-VP16 FLuc
O=C(NC(=S)NC1C2CC3CC(C2)CC1C3)C12CC3CC(CC(C3)C1)C2 (stereo not drawn)	i	i	1µM	i	i	2.8µM
CO[C@H]1COC(=O)[C@@H](Cc2ccccc2)NC(=O)[C@@H](C)COC(=O)C/C=C\[C@@H]1C	nt	nt	i[10 µM]	nt	nt	i[10 µM]
Cc1cccc(N/C=C/C(=O)c2cccs2)c1C	i	i	10µM	i	i	?
O=C(Nc1cccc2c1CCCC2)c1ccccc1Cl	i	i	i	i	i	i
Cc1ccc(S(=O)(=O)Nc2ccc3c(c2)C(=O)N([C@H](C)CO)C[C@H](C)[C@@H](CN(C)C(=O)Nc2ccc(C(F)(F)F)cc2)O3)cc1	i	i	nt	i	?	nt
O=C(Nc1ccc(N2CCOCC2)cc1)c1cn2ccccc2n1	i	11µM	i	i	i	i
COc1ccc(C(=O)/C=C2/C(=O)Nc3ccccc32)cc1OC	i	nt	?	i	?	?
CC(C)(Oc1ccc(Cl)cc1)C(=O)OCC(=O)NCCc1ccccc1	i	i	i	i	i	i
O=C(Nc1cccc(C(F)(F)F)c1)c1cc(-c2ccc3c(c2)OCCO3)on1	i	i	nt	i	?	nt
COc1cc2c(NC3CCN(C(C)C)CC3)nc(C3CCCCC3)nc2cc1OCCCN1CCCC1	nt	22µM	nt	nt	nt	nt
Cc1ccc(/C=N/NC(=O)c2nnn(-c3nonc3N)c2-c2ccccc2)o1	i	i	10µM	i	i	?
Cc1ccc(NC(=O)CCC(=O)N2Cc3ccccc3Oc3ncccc32)cc1Cl	i	i	nt	i	i	nt
Nc1nc(NC(=O)c2ccc(Cl)cc2)nn1-c1ccccc1	i	i	?	i	i	?
N#CCCn1cc(/C=N/NC(N)=S)c(-c2ccc(Br)cc2)n1	i	i	0.224µM	i	i	0.501µM
Cc1cccc(NC(=O)CCNS(=O)(=O)c2cccc3nonc23)c1C	i	i	i	i	i	i
COC(=O)c1c(NC(=O)C(Cl)Cl)sc2c1C(C(=O)OC)CC2 (stereo not drawn)	11.2µM	nt	3.98µM	i	i	7.94µM
Fc1ccc(NCc2n[nH]c(=S)n2Cc2ccccc2)cc1	i	i	4.47µM	i	i	i
CCc1ccc(-n2nc(C)c3c(C(=O)N4CCN(c5cccc(Cl)c5)CC4)cc(C)nc32)cc1	i	i	nt	i	i	nt
Cc1cc(C(=O)N/N=C/c2cc(Br)ccc2OC(=O)c2ccc(Br)cc2)n[nH]1	nt	nt	8.9µM	nt	nt	7.1µM
COc1ccc(-n2c(COc3ccc(Cl)cc3Cl)n[nH]c2=S)cc1	?	nt	nt	i	i	nt
O=[N+]([O-])c1ccc2nc(-c3ccc(Cl)cc3)n(OCc3ccccc3)c2c1	i	i	i	i	i	?
CC1CCCCN1c1nc(-c2ccncc2)nc2ccccc12 (stereo not drawn)	i	i	11µM	i	i	i
CCC1CCCCN1S(=O)(=O)c1ccc(C(=O)Nc2nnc(-c3ccccc3Cl)o2)cc1 (stereo not drawn)	i	?	0.28µM	i	?	0.0079µM
COc1cccc(CN2CCCC(c3nc(C)ncc3-c3ccc(F)cc3)C2)c1OC (stereo not drawn)	nt	nt	nt	nt	i	nt
NC(=O)c1cc(Br)cc2c3c([nH]c12)CCCC3	i	i	i	i	i	17.8µM
CC(C)(C)c1ccc(C(=O)NC(Cc2c[nH]c3ccccc23)C(=O)OCC(=O)c2ccc(Br)cc2)cc1 (stereo not drawn)	i	nt	nt	i	nt	nt
NNc1nnc(-c2ccccc2)c(-c2ccccc2)n1	i	i	11.2µM	i	i	?
CCn1c(CN2CCC(C)CC2)nc2cc(NC(=O)COc3ccc(Cl)c(C)c3)ccc21	4µM	?	nt	i	?	nt
COc1ccc(CCNC(=O)c2cc3c(=O)n(C)c4ccccc4c3s2)cc1OC	i	i	nt	i	i	nt
